Source: PubChem
HT1080-NT tox – kills 2HG-producing HT-1080-NT fibrosarcoma cells; HT-1080-NT fibrosarcoma viability, CellTiter-Glo ATP luminescence, 48 h; Potency, µM (series often up to 46.1 µM), hits mostly cytotoxic; 360,000 tested, 1.6% active;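 also: NT is the 2HG producing partner of a matched IDH1 knockdown line; nearly all actives have a fitted effect of over 55% in size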
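Viability by CellTiter-Glo luminescence after 48 h compound exposure at 37C of HT-1080-NT cells (750/well, RPMI, 5% FBS). % activity scaled between DMSO wells and medium-only wells, then curve-fitted and categorized by curve class.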
KB-V1 cytotox – kills drug-selected multidrug resistant KB-V1 cells; KB-V1 MDR cells viability, CellTiter-Glo, 72 h; Potency, µM (highest dose often 46.1 µM), actives largely listed as cytotoxic; 400,000 tested, 3.4% active; AID 1347076; also: nearly all actives have a fitted effect of over 60% in size
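qHTS viability screen in drug-selected KB-V1 MDR cells: 72 h compound treatment at 37 degrees C, ATP luminescence end point.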
KB-3-1 tox – KB-3-1 parental cell cytotoxicity. KB-3-1 viability, CellTiter-Glo ATP luminescence, 72 h. Potency, µM (top dose mostly 46.1 µM), actives largely listed as cytotoxic. 400,000 tested, 1.4% active. AID 1347075; also: nearly all actives have a fitted effect of over 60% in size
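Luminescent ATP read-out (CellTiter-Glo) measures survival of drug-naive KB-3-1 cells after 72 h compound exposure at 37 °C. Titration series was screened from lowest to highest concentration, with DMSO vehicle plates as background controls.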
DT40 TDP1 no CPT – qHTS for Inhibitors of human tyrosyl-DNA phosphodiesterase 1 (TDP1): qHTS in cells in absence of CPT; DT40 Tdp1-/- hTDP1 cells, no CPT, ATP luminescence, 48 h; 420,000 tested, 15% active; Potency, µM (series often up to 46.2 µM), most hits filed as inhibitors; also: nearly all actives have a fitted effect of over 55% in size
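Luminescent ATP content (CellTiter-Glo) served as the growth readout. Knockout chicken DT40 cells expressing human TDP1 were exposed to compounds without camptothecin for a minimum 48 hr at 37 °C.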
HT1080 IDH1KD tx – HT-1080 IDH1 knockdown cell toxicity (counter line) | HT-1080 IDH1 knockdown viability, ATP luminescence, 48 h | Potency, µM (top dose mostly 46.1 µM), most hits filed as cytotoxic | 360,000 tested, 2% active | AID 686971
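In this qHTS, HT-1080 cells depleted of IDH1 are exposed for 48 h at 37 °C to compound titrations. Toxicity is scored from CellTiter-Glo luminescence, with DMSO as full viability and medium alone as none.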
DT40 TDP1 CPT – growth inhibition of DT40 Tdp1-/-;hTDP1 cells with camptothecin (screen for TDP1 inhibitors). 420,000 tested, 12% active. AID 686979. chicken DT40 Tdp1-/-;hTDP1 cells + 20 nM CPT, ATP luminescence, 48 h. Potency, µM (doses to about 46.2 µM), usual class: inhibitors; also: nearly all actives have a fitted effect of over 55% in size
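Chicken DT40 Tdp1-/- cells stably complemented with human TDP1 were seeded at 400 cells/well in medium containing 20 nM camptothecin, exposed to pin-transferred compounds, and grown at 37 °C for at least 48 hr. Viability was read as ATP luminescence.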
Hits are given with their value; – = inactive; ? = inconclusive; · = no result given; ! = repeats disagree. Shown are actives, neighbours in structure and some others; about 19% of the full set was active somewhere. Calls follow the shape of the dose curve; as a rule, active = well fitted curve in the direction sought with a large enough effect; inconclusive = small, poorly fitted or top-dose-only effect, or another doubt; inactive = no such curve, though single readings can be large; an effect the other way counts as inactive or inconclusive.

SMILES	HT1080-NT tox	KB-V1 cytotox	KB-3-1 tox	DT40 TDP1 no CPT	HT1080 IDH1KD tx	DT40 TDP1 CPT
CC(C)(N)Cc1ccc(Cl)cc1	·	·	·	–	·	?
C[C@]12CCC3C(CC[C@H]4C[C@@H](O)CC[C@]34C)[C@@H]1CCC2=O (stereo partly specified)	·	·	·	30µM	·	27µM
CCCOP(=O)(c1ccc(N(C)C)cc1)C(O)c1ccc(Cl)cc1Cl (stereo unspecified)	–	?	–	26µM	?	26µM
Cc1cc(C)nc(N2CCCC(C(=O)Nc3nc4ccc(S(C)(=O)=O)cc4s3)C2)n1 (stereo unspecified)	–	?	?	?	?	?
Cc1ccc(-c2nn3c(C)nnc3c3ccccc23)cc1S(=O)(=O)NCCO	–	–	?	21µM!	–	?
CN(C)C(CNC(=O)Cc1ccc(Br)cc1)c1ccccc1 (stereo unspecified)	–	?	–	–	–	–
CCOc1ccc(C(C)=O)cc1Cn1ccsc1=N	–	–	–	–	–	–
Cc1ccc(OC(=O)N(C)C[C@H]2OCc3cnnn3CCCC(=O)N([C@@H](C)CO)C[C@H]2C)cc1	–	–	–	?	–	–
Cc1[nH]c2ccccc2c1CN1CCCCC1	–	?	?	3.66µM	–	1.64µM
C=CCc1ccccc1OCCn1c(C2CC(=O)N(Cc3ccc(F)cc3)C2)nc2ccccc21 (stereo unspecified)	·	?	?	?	·	16.4µM
c1ccc(CN2Cc3ccccc3-n3nncc3C2)nc1	–	–	–	–	–	–
CN1CC[C@@]2(CCCN(C(=O)Oc3ccccc3)C2)C1	·	·	·	–	·	–
COc1ccc(C2=C(C(C)=O)Sc3nnc(-c4ccc(Cl)cc4)n3N2C(C)=O)cc1OC	·	·	·	2.3µM	·	4.1µM
O=C(Nc1ccccc1)N1CC[C@@]2(CCCNC2)C1	·	·	·	–	·	–
COc1ccc(CCNCc2ccc(SC)cc2)cc1	–	–	–	?	–	?
CCCCn1c(O)c(C(C)=NC(C)c2ccccc2)c(=O)[nH]c1=O (stereo unspecified)	–	?	–	?	–	?
CCCNC(=O)N1[C@H]2CC[C@@H]1C(C(=O)OC)=C(c1ccc(F)cc1F)C2	–	–	–	?	–	?
CCOc1cc(CNC(C)C(O)c2ccccc2)cc(Cl)c1OCC (stereo unspecified)	?	–	?	?	–	?
COc1ccc(N2C(=O)/C(=C/c3cccs3)C(=O)NC2=S)cc1	–	?	–	3.66µM	–	5.17µM
COc1ccc(CCNC2CCCCC2)cc1OC	–	–	–	–	–	–
COc1ccc2c(c1)c(C(=O)CN1CCC3(CC1)OCCO3)c(C)n2Cc1ccccc1	?	?	?	–	–	–
CCC(=NCc1cc(OC)cc(OC)c1)c1c(O)n(C2CCCCC2)c(=O)[nH]c1=O	–	?	–	?	–	?
CCOc1ccc(NC(=O)CCNC(=O)N2C[C@H]3C[C@@H](C2)c2cccc(=O)n2C3)cc1	–	–	–	–	–	–
COc1ccc(OC)c(C(O)C2CCCCN2)c1 (stereo unspecified)	–	–	–	–	–	–
COC(=O)C(O)(c1ccc(NC(=O)NC2CCCCC2)cc1)C(F)(F)F (stereo unspecified)	–	–	–	?	–	–
SMILES	HT1080-NT tox	KB-V1 cytotox	KB-3-1 tox	DT40 TDP1 no CPT	HT1080 IDH1KD tx	DT40 TDP1 CPT
CCN1CCC(O)(c2ccccc2)C(C(=O)c2ccccc2)C1 (stereo unspecified)	–	–	–	4.1µM	–	2.6µM
Brc1ccc2c(c1)CN(CC1CCCCC1)Cc1cnnn1-2	–	18µM	–	?	–	?
CCCc1cc(-c2n[nH]c(C(=O)OCC)c2-c2cscn2)c(O)cc1O	–	–	–	15µM	?	?
O=C(O)CCCCCCNC1c2ccccc2CCc2ccccc21	·	·	·	–	·	–
COCCCOc1ccnc(CS(=O)c2nc3ccccc3[nH]2)c1C (stereo unspecified)	–	?	–	?	–	24µM
Cc1cccc(-n2c(O)c(C=NCCN3CCCCC3)c(=O)[nH]c2=O)c1	–	–	–	–	–	–
Cc1cccc(-n2c(O)c(C=Nc3ccc(Br)cn3)c(=O)[nH]c2=O)c1	–	–	–	16µM	–	10µM
COC(=O)C1=C(c2ccc3ccccc3c2)C[C@@H]2CC[C@H]1N2C(=O)NCCCOC(C)C	–	–	–	15µM	–	?
CCN(CC)C(=O)/C(Cl)=C(\C)OP(=O)(OC)OC	·	·	·	–	·	–
CCN(CC)c1ccc(C=NN2CCCCCC2)cc1	–	–	–	?	–	?
O=c1cccc2n1CC1CC2CN(Cc2cccc(Cl)c2Cl)C1 (stereo unspecified)	–	18µM	–	–	?	?
O=[N+]([O-])c1cc(F)c(N2CCCCCC2)cc1N1CCNCC1	–	?	–	?	–	16µM
Cn1c(C(=O)N2CCN(c3nc4ccccc4s3)CC2)cc2sccc21	–	–	–	?	–	23.1µM
CN1C(=O)/C(=C/c2cccn2-c2ccc3ccccc3c2)C(=O)NC1=S	?	?	?	5.2µM	?	3.3µM
NC(Cc1ccc(F)cc1)c1csc(Nc2ccccn2)n1 (stereo unspecified)	?	?	–	16.4µM	23.1µM	?
Cc1ccc(C)c(S(=O)(=O)c2nnn3c2nc(N2CCCC2)c2sccc23)c1	·	–	–	?	·	16.4µM
CCOc1cc2c(cc1OCC)-n1cccc1C(c1ccc(OC)c(O)c1)NC2 (stereo unspecified)	–	–	–	18µM	–	?
COc1ccc(OC)c(NC(=O)Cn2cc(C(=O)c3ccccc3F)c3ccccc32)c1	·	–	?	23µM	·	?
CCN(CC)C(=O)Oc1ccc2cc(Br)ccc2c1	–	–	–	?	–	–
CCCOP(=O)(OCCC)C(NC(=O)c1cc(OC)c(OC)c(OC)c1)c1ccccc1 (stereo unspecified)	–	?	–	?	–	–
c1ccc2c(N3CCNCC3)nsc2c1	–	–	–	13µM	?	10µM
Cc1nnc(N2CCC(C(=O)NCc3ccc(N(C)C)cc3)CC2)c2nn(-c3ccccc3)c(C)c12	·	–	–	?	·	?
